# Data as given in PubChem BioAssay (NCATS).
# “And” between values parts separate entries of the source, which are not always exact repeats. Equal entries are not always repeated. Records with an inconclusive call do not appear. A call without a number means that no potency is given here. The source made the active and inactive calls. Calls follow the shape of the dose curve; as a rule, active = well fitted curve in the direction sought with a large enough effect; inconclusive = small, poorly fitted or top-dose-only effect, or another doubt; inactive = no such curve, though single readings can be large; an effect the other way counts as inactive or inconclusive.
# Key:
# [1] = qHTS of pediatric cancer cell lines to identify multiple opportunities for drug repurposing: Confirmatory screen for SK-N-SH cells (AID 1347129);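 also: cells exposed to compound for 48 h before viability read; nearly all actives have a fitted effect of over 60% in size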; also: potency is read from the fitted curve at half-maximal effect
# Procedure, shortened: (§1)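 Viability after 48 h compound treatment at 37C, 500-1,000 cells/well, read as ATP luminescence with CellTiter-Glo. Primary screens used 11-point (MIPE, 0.78 nM-46 µM) or 8-point (NPC, 0.59 nM-46 µM) final concentrations; follow-up screens used 11-point dilutions.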
# [2] = target: Furin (Homo sapiens) (UniProt P09958); assay: Furin counterscreen qHTS for Zika virus inhibitors (AID 1347149); also: nearly all actives have a fitted effect of over 70% in size; also: potency is read from the fitted curve at half-maximal effect
# Sequence of Furin (Homo sapiens) (P09958 whole entry, looked up): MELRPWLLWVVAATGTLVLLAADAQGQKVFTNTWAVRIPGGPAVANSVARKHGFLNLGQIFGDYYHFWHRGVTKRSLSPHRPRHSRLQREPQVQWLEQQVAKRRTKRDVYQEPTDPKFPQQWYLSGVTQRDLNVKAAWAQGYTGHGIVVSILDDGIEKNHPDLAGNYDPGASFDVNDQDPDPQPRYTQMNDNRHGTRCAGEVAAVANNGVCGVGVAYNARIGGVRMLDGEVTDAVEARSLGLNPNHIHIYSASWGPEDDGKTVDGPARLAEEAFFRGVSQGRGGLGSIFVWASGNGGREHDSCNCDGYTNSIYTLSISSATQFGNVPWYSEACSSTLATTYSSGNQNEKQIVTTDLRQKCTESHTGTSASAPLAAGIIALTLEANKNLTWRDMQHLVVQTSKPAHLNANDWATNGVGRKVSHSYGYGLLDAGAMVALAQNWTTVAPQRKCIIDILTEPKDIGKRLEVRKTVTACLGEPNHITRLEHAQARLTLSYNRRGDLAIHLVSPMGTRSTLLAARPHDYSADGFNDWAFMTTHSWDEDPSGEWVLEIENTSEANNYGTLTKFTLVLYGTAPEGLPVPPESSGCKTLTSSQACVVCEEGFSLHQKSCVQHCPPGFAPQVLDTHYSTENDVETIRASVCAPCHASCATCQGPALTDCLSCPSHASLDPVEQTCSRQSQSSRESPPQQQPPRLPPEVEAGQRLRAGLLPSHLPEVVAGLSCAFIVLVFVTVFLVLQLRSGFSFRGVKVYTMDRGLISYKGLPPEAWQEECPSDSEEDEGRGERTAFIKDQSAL
# Procedure, shortened: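 Counterscreen measures cleavage of 2 microM BOC-RVRR-AMC, below its ~15 microM Km, by 5 nM full-length human furin at pH 7.0 after a 15-min compound preincubation. Inhibition derives from the 15-min fluorescence increase at 37C.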
# [3] = test system: Zika virus NS2B-NS3 protease (linked construct); assay: Confirmatory screen NINDS AMC qHTS for Zika virus inhibitors (AID 1347152); also: nearly all actives have a fitted effect of over 70% in size; also: potency is read from the fitted curve at half-maximal effect
# Procedure, shortened: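 Linked NS2B-NS3 protease, 1 nM, in 10 mM Tris-HCl pH 8.0, 0.01% Tween 20; compounds preincubated 15 min at room temperature. Nle-KRR-AMC 10 microM (Km 18.3 µM); 15-min fluorescence change (340/450 nm) fitted to 4-parameter Hill.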
# [4] = qHTS of pediatric cancer cell lines to identify multiple opportunities for drug repurposing: Confirmatory screen for RD cells (AID 1347124);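 also: cells exposed to compound for 48 h before viability readout; nearly all actives have a fitted effect of over 65% in size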
# Procedure, shortened: as §1
# [5] = qHTS of pediatric cancer cell lines to identify multiple opportunities for drug repurposing: Confirmatory screen for Rh30 cells (AID 1347126); also: nearly all actives have a fitted effect of over 55% in size; also: potency is read from the fitted curve at half-maximal effect
# Procedure, shortened: as §1
# [6] = qHTS of pediatric cancer cell lines to identify multiple opportunities for drug repurposing: Confirmatory screen for Saos-2 cells (AID 1347127); also: nearly all actives have a fitted effect of over 60% in size; also: potency is read from the fitted curve at half-maximal effect
# Procedure, shortened: as §1
# [7] = qHTS of pediatric cancer cell lines to identify multiple opportunities for drug repurposing: Confirmatory screen for OHS-50 cells (AID 1347128);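 also: compound exposure lasted 48 h at 37 degrees C; nearly all actives have a fitted effect of over 55% in size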
# Procedure, shortened: as §1
# [8] = test system: Zika virus NS2B-NS3 protease (unlinked); assay: Optimization of GU AMC qHTS for Zika virus inhibitors: Unlinked NS2B-NS3 protease assay (AID 1347151); also: nearly all actives have a fitted effect of over 80% in size; also: potency is read from the fitted curve at half-maximal effect
# Procedure, shortened: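 Noncovalent NS2B hydrophilic domain–NS3 protease complex (25 nM final) in 10 mM Tris-HCl pH 8.0, 0.01% Tween 20; AMC substrate, room temperature 15 min (~20% conversion); fluorescence change normalized, 4-parameter Hill fit.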
# [9] = target: N-terminal Xaa-Pro-Lys N-methyltransferase 1 (Homo sapiens) (UniProt Q9BV86); assay: qHTS Assay for Inhibitors of N-terminal methyltransferase 1 (NTMT1): LOPAC validation of the NTMT1 SAHH-coupled ThioGlo3 Assay (AID 1347143);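 also: SAH from peptide methylation measured as thiol fluorescence via SAHH coupling and ThioGlo3; nearly all actives have a fitted effect of over 70% in size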
# Sequence of N-terminal Xaa-Pro-Lys N-methyltransferase 1 (Homo sapiens) (Q9BV86 whole entry, looked up): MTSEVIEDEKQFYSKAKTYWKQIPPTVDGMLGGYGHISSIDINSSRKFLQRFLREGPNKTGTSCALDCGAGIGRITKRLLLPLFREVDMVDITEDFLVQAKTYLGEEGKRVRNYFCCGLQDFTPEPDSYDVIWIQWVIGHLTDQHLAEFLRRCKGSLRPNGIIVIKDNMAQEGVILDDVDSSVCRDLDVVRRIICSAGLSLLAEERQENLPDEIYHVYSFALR
# Procedure, shortened: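 Steps: dispense 125nM NTMT1; pin-transfer test compounds at several concentrations, with 1uM RCC1-6 peptide as control; incubate 1 min; start with reagent holding 100uM SAM, 10uM SAHH, 15uM ThioGlo3; read at 0 and 30 min.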
compound,measurement,setting,value
CCOc1cc(N2CCC(O)CC2)ccc1Nc1ncc2c(n1)N(C)c1ccccc1C(=O)N2C,Potency,[1],7.43 µM (active)
CCCc1nc2c(C)cc(-c3nc4ccccc4n3C)cc2n1Cc1ccc(-c2ccccc2C(=O)O)cc1,Potency,[2],24.1 µM (active)
same,Potency,[3],21.5 µM (active)
COc1cc(Nc2ncc3c(n2)-c2ccc(Cl)cc2C(c2c(F)cccc2OC)=NC3)ccc1C(=O)O,Potency,[4],inactive
same,Potency,[5],inactive
same,Potency,[6],18.5 µM (active)
same,Potency,[7],inactive
O=C(C1CC1)N1CC[C@@H](Cn2c(-c3ccc(-c4ccc5occc5c4)cc3)nc3cnccc32)C1,Potency,[2],15.2 µM (active)
same,Potency,[3],24.1 µM (active)
O=C(NOC[C@H](O)CO)c1ccc(F)c(F)c1Nc1ccc(I)cc1F,Potency,[4],inactive
same,Potency,[5],inactive
same,Potency,[6],inactive
same,Potency,[7],inactive
Cc1[nH]c(=O)c(C#N)cc1-c1ccc2nccn2c1,Potency,[2],inactive
same,Potency,[8],21.2 µM (active)
same,Potency,[3],inactive
CCC(C)N(C)C(=O)c1cc2ccccc2c(-c2ccccc2Cl)n1 (stereo unspecified),Potency,[9],inactive
same,Potency,[8],inactive
CCn1cc(C(=O)O)c(=O)c2cc(F)c(N3CCNC(C)C3)c(F)c21 (stereo unspecified),Potency,[2],24.1 µM (active)
same,Potency,[8],26.7 µM (active)
same,Potency,[3],24.1 µM (active) and 27.1 µM (active)
CCc1cncnc1N1CCN(Cc2nc3ccc(C(F)(F)F)cc3[nH]2)CC1,Potency,[9],inactive
same,Potency,[8],inactive
OC[C@H](Cc1ccccc1)Nc1nc(Oc2ccc3c(c2)CCC3)nc2c1ncn2Cc1ccc(-c2ccccc2)cc1,Potency,[4],inactive
same,Potency,[1],inactive
Cc1cc(SCc2sc(-c3ccc(C(F)(F)F)cc3)nc2C)ccc1OCC(=O)O,Potency,[2],inactive
same,Potency,[3],19.7 µM (active)
COc1ccccc1-c1cccc(-c2c(O)c3cc(C#N)c(Cl)cc3[nH]c2=O)c1,Potency,[2],inactive
CC(C)c1onc(-c2c(Cl)cccc2Cl)c1COc1ccc(/C=C/c2cccc(C(=O)O)c2)c(Cl)c1,Potency,[2],8.55 µM (active)
same,Potency,[3],24.1 µM (active)
CCC(C)(C)C(=O)O[C@H]1C[C@@H](C)C=C2C=C[C@H](C)[C@H](CC[C@@H]3C[C@@H](O)CC(=O)O3)[C@H]21,Potency,[5],16.5 µM (active)
same,Potency,[6],2.33 µM (active)
same,Potency,[1],5.26 µM (active)
CC(C)C[C@H](NC(=O)[C@@H](O)[C@H](N)Cc1ccccc1)C(=O)O,Potency,[9],inactive
same,Potency,[8],inactive
Cc1[nH]c(=O)c(C#N)cc1-c1ccncc1,Potency,[3],inactive
